DT40 TDP1 CPT: DT40-hTDP1 cell growth loss with CPT; chicken DT40 Tdp1-/-;hTDP1 cells + 20 nM CPT, ATP luminescence, 48 h; 420,000 tested, 12% active; Potency, µM (series often up to 46.2 µM), inactives show at the highest dose activity change, negative = growth inhibition, hits mostly inhibitors; also: potency is read from the fitted curve at half-maximal effect; % is scaled to controls: 0 for no effect and ±100 for the full control effect; nearly all actives have a fitted effect of over 55% in size
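Chicken DT40 Tdp1-/- cells stably complemented with human TDP1 were seeded at 400 cells/well in medium containing 20 nM camptothecin, exposed to pin-transferred compounds, and grown at 37 °C for at least 48 hr. Viability was read as ATP luminescence.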
DT40 TDP1 no CPT: qHTS for Inhibitors of human tyrosyl-DNA phosphodiesterase 1 (TDP1): qHTS in cells in absence of CPT | DT40 Tdp1-/- hTDP1 cells, no CPT, ATP luminescence, 48 h | Potency, µM (top dose mostly 46.2 µM), for the others: at the top dose activity change, negative = growth inhibition, actives largely listed as inhibitors | 420,000 tested, 15% active; also: potency is read from the fitted curve at half-maximal effect; % is scaled to controls: 0 for no effect and ±100 for the full control effect; nearly all actives have a fitted effect of over 55% in size
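Cells were dispensed at 400 per well, compounds added by pin tool, plates incubated ≥48 hr at 37 °C, then CellTiter-Glo added for 30 min at room temperature before luminescence reading. Line: DT40 Tdp1-/- complemented with hTDP1; camptothecin omitted.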
SW480 rerep: inducers of DNA re-replication in SW480 colon cancer cells; SW480 DNA re-replication, Hoechst DNA content imaging, 48 h; Potency, µM (titrated, usually from 46.1 µM), for the others: top-dose re-replication activation, hits mostly activators; 340,000 tested, 1.8% active; also: potency is read from the fitted curve at half-maximal effect; % of control where 0% means no effect; nearly all actives have a fitted effect of over 55% in size
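First, 250 cells per well were seeded. Next, compound or vehicle (23 nL) was pinned in, plates sat 48 hr at 37 C. Finally Hoechst was added for 40 min before fluorescence scanning.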
IL1B secr inh: inhibitors of inflammasome signaling (IL-1 beta secretion); 360,000 tested, 4.7% active; AID 743279; THP-1 LPS/ATP IL-1B secretion, AlphaLISA, 16 h; active compounds read low; activity change, % at 57.5 µM; in the data active = activity change below about -50%; inconclusive = mostly about -30% to -49%; also: % is scaled to controls: 0 for no effect and ±100 for the full control effect
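THP-1 cells pretreated 1 hr with compounds (up to 57.5 uM final), then stimulated with LPS (250 ng/mL final) plus ATP (1.25 mM final); secreted IL-1B measured by AlphaLISA after 16 hr, decreased signal indicating inhibition.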
Chronic BCR inh: chronic active BCR signaling inhibition; Potency, µM (series often up to 46.1 µM), for inactives: at the highest dose activity change, negative = inhibition, most hits filed as inhibitors; ABC-DLBCL IkBa-CBG/CBR reporter, luminescence ratio, 4 h; 340,000 tested, 0.05% active; active = well fitted inhibition curve with a large enough effect in the signal ratio, with a control signal flat, not every such curve was filed as active; inconclusive = small, poorly fitted or top-dose-only effect, or effect the other way, or a change in a side signal; the % refers to the signal ratio;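 also: potency is read from the fitted curve at half-maximal effect; plate controls were basal doxycycline-induced cells for no effect and cells given 10 µM MG132 for full effect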
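TMD8 ABC-DLBCL cells carrying doxycycline-inducible green luciferase fused to IkappaBalpha plus unfused red luciferase were exposed to compounds (up to 46 uM) for 4 hrs at 37C. Activity came from the overlap-corrected green/red luminescence ratio.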
MCF10A rerep: inducers of DNA re-replication in MCF 10A breast cells; MCF 10A DNA re-replication, Hoechst nuclear intensity, 48 h; Potency, µM (top dose mostly 46.1 µM), inactives show at the highest dose activity, positive = re-replication, usual class: activators; 350,000 tested, 2.9% active; AID 624296; also: potency is read from the fitted curve at half-maximal effect; % of control where 0% means no effect; nearly all actives have a fitted effect of over 50% in size
Active calls of the source: *; [ ] = remark or other dose. Sampled rows, rich in hits. Any-hit rate of the full collection: about 19%. Unless noted, calls follow the shape of the dose curve; as a rule, active = well fitted curve in the direction sought with a large enough effect; inconclusive = small, poorly fitted or top-dose-only effect, or another doubt; inactive = no such curve, though single readings can be large; an effect the other way counts as inactive or inconclusive.

COc1ccc(OC)c(CN2CCN(S(=O)(=O)c3ccccc3)CC2)c1 was read as DT40 TDP1 CPT -2%, DT40 TDP1 no CPT -20%, SW480 rerep 0%, IL1B secr inh 25, Chronic BCR inh 0% and MCF10A rerep 2%.
Screening CNC(=O)Nc1cccc(-c2cc(-c3c(Cl)cccc3Cl)no2)c1 returned DT40 TDP1 CPT -23%, DT40 TDP1 no CPT -20%, SW480 rerep 4%, IL1B secr inh -79*, Chronic BCR inh inconclusive and MCF10A rerep inconclusive.
CCOC(=O)c1c(NC(C)=O)c2c3c(sc2n1Cc1cc(C)ccc1C)CCCC3 was read as DT40 TDP1 CPT 5.8µM* and DT40 TDP1 no CPT inconclusive.
For NC1=NC(=Nc2cccc(S(=O)(=O)N3CCOCC3)c2)c2ccccc21 the results were DT40 TDP1 CPT inconclusive, DT40 TDP1 no CPT -29%, SW480 rerep 4%, IL1B secr inh -60*, Chronic BCR inh 0% and MCF10A rerep 21%.
COc1ccc(C(=O)NCCCNC(=O)c2ccc(C)nc2)cc1 was read as DT40 TDP1 CPT 4%, DT40 TDP1 no CPT -18%, SW480 rerep -3%, IL1B secr inh 5, Chronic BCR inh 0% and MCF10A rerep -3%.
For O=C(Nc1nccs1)c1cc(-c2ccco2)nc2ccccc12 the results were DT40 TDP1 CPT inconclusive, DT40 TDP1 no CPT inconclusive, SW480 rerep 0%, IL1B secr inh 8, Chronic BCR inh inconclusive and MCF10A rerep -2%.
Screening CC1CN(C(=O)N2CCC(C(=O)N3CCN(c4ccccc4)CC3)CC2)c2cc(Cl)ccc2O1 (centres undefined) returned DT40 TDP1 CPT 13µM* and DT40 TDP1 no CPT 13µM*.
Screening CCCn1c(N)c(Sc2ccccc2[N+](=O)[O-])c(=O)n(CCC)c1=O returned DT40 TDP1 CPT -27%, DT40 TDP1 no CPT inconclusive, SW480 rerep -4%, IL1B secr inh 7, Chronic BCR inh 1% and MCF10A rerep inconclusive.
`Cc1cn(CC(=O)NCC(c2ccccc2)c2ccccc2)c(=O)[nH]c1=O` gave DT40 TDP1 CPT -9%, DT40 TDP1 no CPT -11%, SW480 rerep 4%, IL1B secr inh -5 and MCF10A rerep 0%.
CCOc1ccc(-n2c(SCc3ccc([N+](=O)[O-])cc3)nnc2-c2ccc(OC)cc2)cc1 was read as DT40 TDP1 CPT 18µM*, DT40 TDP1 no CPT 29µM*, SW480 rerep 10%, IL1B secr inh -26, Chronic BCR inh 1% and MCF10A rerep inconclusive.
CC(=O)Nn1c(COc2ccccc2C)nc2ccccc2c1=O was read as DT40 TDP1 CPT -2%, DT40 TDP1 no CPT 2%, SW480 rerep -6%, IL1B secr inh -2, Chronic BCR inh 1% and MCF10A rerep 2%.
Screening COc1cc(OC)c(NC(=O)N2CCc3cc(S(=O)(=O)N4CCC(C)CC4)ccc32)cc1Cl returned DT40 TDP1 CPT 10µM* and DT40 TDP1 no CPT 8.2µM*.
Screening CC(Cc1cccs1)NC(=O)Nc1ccc(Cl)c(Cl)c1 (centres undefined) returned DT40 TDP1 CPT 23µM*, DT40 TDP1 no CPT 23µM*, SW480 rerep -2%, IL1B secr inh -4, Chronic BCR inh inconclusive and MCF10A rerep 17%.
Screening O=C(NCc1cccc(F)c1)c1ccc2nc(N3CCOCC3)sc2c1 returned DT40 TDP1 CPT -2%, DT40 TDP1 no CPT -26%, SW480 rerep 1%, IL1B secr inh -7, Chronic BCR inh 22% and MCF10A rerep 15%.
For CC(C)CN(C(=O)COC(=O)CNC(=O)c1ccccc1)c1c(N)n(Cc2ccccc2)c(=O)[nH]c1=O the results were DT40 TDP1 CPT 7%, DT40 TDP1 no CPT -17%, SW480 rerep 0%, IL1B secr inh 8, Chronic BCR inh inconclusive and MCF10A rerep 2%.
`CC(C)(C)OC(=O)NCc1ccc(NC(=O)c2nc[nH]c2C(=O)NCCCCNC(=O)c2[nH]cnc2C(=O)Nc2ccc(CNC(=O)OC(C)(C)C)cc2)cc1` gave DT40 TDP1 CPT 4.1µM*, DT40 TDP1 no CPT 2.9µM*, SW480 rerep -15%[9.22 µM], IL1B secr inh 59, Chronic BCR inh 5% and MCF10A rerep -21%.
`CCc1ccc(-c2nc(CN3CCCC(C(=O)NCCc4ccc(OC)c(OC)c4)C3)c(C)o2)cc1` (centres undefined) gave DT40 TDP1 CPT 23µM*, DT40 TDP1 no CPT 13µM*, SW480 rerep 22%, IL1B secr inh -59*, Chronic BCR inh -3% and MCF10A rerep inconclusive.
Cc1ccc(NC(=O)CN(C)CC(=O)Nc2sc3c(c2C(N)=O)CCC3)cc1 was read as DT40 TDP1 CPT inconclusive, DT40 TDP1 no CPT inconclusive, SW480 rerep 0%, IL1B secr inh -28, Chronic BCR inh -11% and MCF10A rerep 6%.
For COC1=C(Nc2ccc(C)cc2)C(=O)c2ccccc2C1=O the results were DT40 TDP1 CPT inconclusive, DT40 TDP1 no CPT 16µM*, SW480 rerep inconclusive, IL1B secr inh -77*, Chronic BCR inh 4% and MCF10A rerep inconclusive.
`COc1cccc(-c2nc(-c3ccc(NC(=O)c4cccs4)cc3)no2)c1` gave DT40 TDP1 CPT inconclusive, DT40 TDP1 no CPT inconclusive, SW480 rerep -10%, IL1B secr inh -24, Chronic BCR inh inconclusive and MCF10A rerep inconclusive.
Screening COc1ccc(N(C)S(=O)(=O)c2cccc(C(=O)Nc3cccc(C(=O)NC4CC4)c3)c2)cc1 returned DT40 TDP1 CPT 15µM*, DT40 TDP1 no CPT 16µM*, SW480 rerep -2%, IL1B secr inh -7, Chronic BCR inh inconclusive and MCF10A rerep inconclusive.
For O=C(CCc1ccccc1)c1nnc(-c2ccccc2)o1 the results were DT40 TDP1 CPT 4%, DT40 TDP1 no CPT inconclusive, SW480 rerep 5%, IL1B secr inh -53*, Chronic BCR inh -13% and MCF10A rerep 0%.
`C=CCCC(=O)N1C[C@@H](CO)[C@@H](NC)C[C@H]1c1ccccc1Br` gave DT40 TDP1 CPT -18%, DT40 TDP1 no CPT -2% and IL1B secr inh 5.
CCN(CC(=O)Nc1ccc(N2CCOCC2)cc1)C(=O)Cc1ccccc1 was read as DT40 TDP1 CPT 0%, DT40 TDP1 no CPT 6%, SW480 rerep 1%, IL1B secr inh 4, Chronic BCR inh 1% and MCF10A rerep 0%.
Screening Nc1cc(C(F)(F)F)ccc1OCC1CCCO1 (centres undefined) returned DT40 TDP1 CPT -5%, DT40 TDP1 no CPT -2%, SW480 rerep 1%, IL1B secr inh -1, Chronic BCR inh -1% and MCF10A rerep -9%.

High-throughput results (PubChem)
